Screen size: about 53,000 compounds; about 900 (1.7%) showed an effect of 50% or more. What follows is part of a selection rich in strong results, with near analogues and random picks from the rest.

The test concerns Mycobacterium tuberculosis. Description: Cornell - Phenotypic assay to identify agents that inhibit growth of Mycobacterium tuberculosis. The settings on record: 10 mM as filed; unlikely as a test dose. The class given is functional. On the set-up: scale not given: direction of the effect not stated beside the values.
For `CNC(=O)c1cccc(CC2COCCN(Cc3ccc(C)o3)C2)n1` (stereo not given), the “Percent Effect” value came to 0.6767%.
For `O=C(NCc1ccccc1CN1CCOCC1)c1ccc(Br)cc1F` the value was 8.243%; for `CC(C)NC(=O)N1CCC[C@H]1C(=O)NCCCc1cccc(F)c1`, -6.686%; for `CNC(=O)c1cccc(CC2COCCN(Cc3ccsc3)C2)n1` (stereo not given), -5.574%.
For `CCc1cc(=O)n(CC(=O)N2CCCC2)c(-c2ccc(F)cc2)n1` the value was 28.21%.
In the case of `Cc1ccc(C(=O)NS(=O)(=O)c2ccc3c(c2)OCCCO3)o1`, the “Percent Effect” value stood at -1.542%.
For the molecule `NC(=O)c1cnc(NC2CCN(c3ccccc3)CC2)c(Cl)c1`, the “Percent Effect” value worked out at 48.08%.
With `COCCN1CCC(CNC(=O)c2ccnc(-n3ccnc3)c2)CC1`, the “Percent Effect” value is given as -23.45%.
For `COc1c(CNC2CCOc3ccccc32)c(C)nn1C` (stereo not given) the value was 23.56%.
For `CC(CO)NC(=O)c1ccc(NCc2ccc(F)c(F)c2)cc1` (stereo not given) the value was 4.78%; for `Cc1occc(=O)c1OCC(=O)N1CCN(c2ccccc2)CC1`, 32.32%.
Next, `CC(=O)c1ccc(Nc2nc(N)nc3c2nc(C)n3C)cc1`: 11.87%; `Cc1cc(C2CCCN2CCCc2nc3ccccc3o2)on1` (stereo not given): 56.86%.
As to `CCOCc1cccc(NC(=O)C2COCCO2)c1` (stereo not given), the “Percent Effect” value was -0.8336%.
`CCC(NC(=O)Nc1ccc(OC)c(C)c1)c1ccncc1` (stereo not given): the “Percent Effect” value is reported as 89.35%.
As for `COc1ccc(C(=O)N2CCOC(Cc3cccc(C(F)(F)F)c3)C2)o1` (stereo not given), the “Percent Effect” value worked out at 107.3%.
With `c1cc(CN2CCC(Cc3noc(C4CC4)n3)CC2)c2c(c1)OCO2`, the “Percent Effect” value is listed as 11.43%.
As to `CC(C)NC(=O)c1nc(COc2ccc3c(c2)OCO3)no1`, the “Percent Effect” value was 22.39%.
As to `c1cnc2[nH]c(C3CCCC3)c(CN3CCCCC3)c2c1`, the “Percent Effect” value was 34.75%.
For `Cc1cc(C)c(C(=O)N(C)CCN(C)C(=O)OC(C)(C)C)[nH]1` the value was 68.36%; for `CC(C)=CCCC(C)(O)c1cc(C(N)=O)no1` (stereo not given), 37.88%; for `CCc1cc(=O)[nH]c(NC2CCN(S(=O)(=O)c3ccccc3)CC2)n1`, 69.51%.
On to `COc1cccc2cc(CNCc3ccnc(N4CCCCC4)c3)oc12`, for which the “Percent Effect” value was 60.34%.
On to `CC(C)NC(=O)C1(Cc2ccccc2-c2ccccc2)CCCNC1` (stereo not given), for which the “Percent Effect” value was -4.67%.
For `CCOC1COC2(CCN(c3ccccn3)CC2)C1.O=C(O)C(F)(F)F` (stereo not given) the value was 3.904%; for `O=C(c1ccncc1)N1CCCC(C2=Nc3ccccc3S(=O)(=O)N2)C1` (stereo not given), 43.45%; for `COCc1nc(C(=O)N2CCCC(n3cccn3)C2)cs1` (stereo not given), 67.19%.
Consider `O=C(CNc1ccc(OC2CCOC2)cc1)NCc1ccco1` (stereo not given), for which the “Percent Effect” value is recorded as 37.67%.
For `CC1CCN(S(=O)(=O)NC(C)Cc2ccco2)CC1` (stereo not given) the value was 45%; for `Cc1cccc(C(=O)N2C[C@H](NS(C)(=O)=O)[C@@H]3OCCC[C@@H]32)n1`, 2.201%.
Next, `CCN(C(=O)c1ccc2c(c1)OCO2)C1CC(=O)NC1=O` (stereo not given): -9.897%; `CCc1ccc(CN(Cc2ccccc2)CC(C)CO)nc1` (stereo not given): 46.77%.
Take `O=C1CN([C@@H]2CC[C@@H](NS(=O)(=O)c3ccccc3F)[C@H]2O)CCN1`: the “Percent Effect” value is recorded as -3.18%.
For `Cc1cc(NCc2cccc(C#N)c2)ccc1C(N)=O` the value was 38.13%.
Next, `COc1cc(C(=O)N(CCC#N)Cc2ccccn2)ccc1C`: 2.226%.
Next, `Cl.O=C(NCCn1nc(C2CCNC2)c2cccnc21)C1CC1` (stereo not given): -8.257%.
As for `Cc1cc(-c2cnc(NCc3ccncc3)nc2C(C)C)on1`, the “Percent Effect” value amounted to 71.23%.
Next, `O=C(NC1CCCc2c1[nH]c1ccc(F)cc21)c1n[nH]c2c1CCC2` (stereo not given): 5.755%.
With `Cc1noc(C(C)NC(=O)[C@@H](C)NC(=O)OC(C)(C)C)n1` (stereo not given in full), the “Percent Effect” value amounted to 27%.
For `CCC(C)(CCO)NC(=O)c1ccon1` (stereo not given) the value was -22.18%.
For `N#Cc1ncn(CCC(=O)Nc2ccccc2F)n1` the value was 26.46%.
As to `Cc1noc(NC(=O)c2ccc(Br)cc2)n1`, the “Percent Effect” value came to 106.9%.
Next, `COc1ccc(CC(=O)Nc2c(C)nc(N3CCOCC3)nc2C)cc1`: 3.579%; `CN1CCC(N(CCc2ccccc2)C(=O)COCC2CCCO2)CC1` (stereo not given): 41.94%.
Regarding `CCc1ccc(C(COC)NC(=O)c2ccc(F)c(NC(C)=O)c2)o1` (stereo not given), the “Percent Effect” value is on record as -34.26%.
`Cc1nn(CCCNC(=O)C2CCN(S(C)(=O)=O)CC2)c(Cl)c1Cl`: the “Percent Effect” value is given as 51.75%.
In the case of `CN(C)c1ncc(-c2ccncc2)c(CCNC(=O)C2CC2)n1`, the “Percent Effect” value is 23.54%.
In the case of `CCOc1ccccc1N1CCN(C(=O)NCc2cc[nH]n2)CC1`, the “Percent Effect” value is given as -20.55%.
For `CC(C)(C)c1noc(CN2CCCc3cc(OC(F)(F)F)ccc32)n1` the value was 12.22%; for `Cc1noc(CCCNC(=O)CNC(=O)c2cc3ccccc3[nH]2)n1`, 17.25%.

These data come from ChEMBL document CHEMBL3988442, “University of Dundee, Small-Polar-MMV Screening Library” (2021).
